Compounds with a hit are over-represented: about 11% of the library has one in this group of screens.
Pf growth 48h = inhibits P. falciparum growth in the first generation, 48 h; actives 5.9% (n = 310,000); P. falciparum luciferase growth in erythrocytes, 48 h; AID 504832; Potency, µM (titrated, usually from 28.7 µM), inactives show at the top dose activity change, negative = inhibition, actives largely listed as inhibitors; note: % is set by controls: 0 for no effect and ±100 for the full control effect
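Luciferase-expressing parasites in RBCs, 2% Hct / 0.1% parasitemia final; RPMI 1640 + 0.5% Albumax; 37 C, 5% CO2, one generation; luminescence read-out, lower signal = inhibition.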
NS1 function inh = influenza NS1 inhibition; Potency, µM (series often up to 46.1 µM), for inactives: at the top dose activity, positive = more growth; actives 0.4% (n = 270,000); AID 2326; calls by dose curve; note: actives are rising curves; nearly all actives have a fitted effect of over 50% in size
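Read-out: OD600 growth recovery of NS1-expressing budding yeast. Cells grown overnight at 30C in -URA glucose medium, washed, resuspended and diluted 1:100 in 2% galactose assay medium, pH 6.0. Same strain lacking NS1 served as positive control.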
AMA1 RON2 block = inhibitors of Plasmodium falciparum AMA1-RON2 interaction; AlphaScreen AMA1-biotinylated RON2 peptide binding; actives 0.2% (n = 360,000); Potency, µM (titrated, usually from 58.2 µM), inactives show top-dose activity change, negative = inhibition, hits mostly inhibitors;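 note: 0% = vehicle wells and -100% = peptide control; nearly all actives have a fitted effect of over 45% in size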
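AMA1 (3D7) with his tag at 25 nM final met compounds first, then biotinylated RON2 peptide at 25 nM; detection used donor plus acceptor beads, 10 µg/mL apiece, read by AlphaScreen after 30 min at room temperature.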
Pf growth 96h = inhibits malaria parasite growth, 96 h. P. falciparum luciferase reporter growth, 96 h. Potency, µM (highest dose often 28.7 µM), without a hit: top-dose activity change, negative = inhibition, hits mostly inhibitors. actives 6.9% (n = 320,000). AID 504834; note: % is set by controls: 0 for no effect and ±100 for the full control effect
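Parasite growth measured via integrated firefly luciferase reporter in P. falciparum. Infected erythrocytes at 2% hematocrit, 0.05% parasitemia final were treated 96 hours at 37 C under 5% CO2, and luminescence was read.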
Sm TGR inh = S. mansoni TGR enzyme inhibition; AID 485364; actives 3% (n = 360,000); purified TGR, DTNB reduction, TNB absorbance 405 nm; Potency, µM (doses to about 114 µM), for the others: at the highest dose activity change, negative = inhibition, usual class: inhibitors; Q962Y6; note: % is set by controls: 0 for no effect and ±100 for the full control effect; nearly all actives have a fitted effect of over 60% in size
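Kinetic colorimetric format: TGR-catalysed, NADPH-driven DTNB reduction monitored via TNB absorbance. Enzyme dispensed at 20 nM; compound exposure 15 min at room temperature before reaction start.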
Active calls of the source: *; u = inconclusive; x = no result shown. Unless noted, calls come from the whole dose curve; as a rule, active = well fitted curve in the direction sought with a large enough effect; inconclusive = small, poorly fitted or top-dose-only effect, or another doubt; inactive = no such curve, though single readings can be large; an effect the other way counts as inactive or inconclusive. Potency is the fitted concentration of half-maximal effect.

SMILES | Pf growth 48h | NS1 function inh | AMA1 RON2 block | Pf growth 96h | Sm TGR inh
COCCNC(=O)/C(C#N)=C/C=C/c1ccccc1 | 13µM* | x | -1% | u | u
Cc1ccc(C(=O)NC(C)c2ccc(-n3ccnc3)cc2)cc1S(=O)(=O)N1CCOCC1 (centres undefined) | u | x | -25% | u | -4%
COCCn1c(=O)[nH]c2cc(C(=O)Nc3ccc(OC)cc3)ccc2c1=O | x | x | x | x | -7%
O=C(CSc1nnc(CNC(=O)c2cccc(C(F)(F)F)c2)o1)NC1CCCC1 | 8% | 8% | 6% | 16% | 0%
CCN1CCN(Cc2ccc(NC(=O)c3ccc(C)c(NC(=O)c4cccc5[nH]ccc45)c3)cc2C(F)(F)F)CC1 | 12µM* | -8% | -20% | 10µM* | 1%
COc1cccc(CN2CC(C(=O)N3CCOCC3)CCC2=O)c1 (centres undefined) | -6% | -12% | 2% | 9% | 9%
CC(C)c1ccc(C(=O)CC2(O)C(=O)N(CN3CCOCC3)c3ccccc32)cc1 (centres undefined) | 37% | -6% | -1% | 12µM* | -23%
Cc1ccn2c(-c3csc(NCc4ccco4)n3)c(C)nc2c1 | 12µM* | -14% | -27% | -5% | 4%
CC1=C(C(N)=O)C(c2ccc(C)o2)C(C(N)=O)=C(C)N1 | 18% | -8% | 45% | 21% | 45µM*
CC(C)(C)NCC(O)COc1c(F)cc(Br)cc1F (centres undefined) | 12µM* | 1% | 4% | x | 4%
O=C(N/N=C/C(Br)=C/c1ccccc1)c1cccnc1 | 10µM* | -46% | -4% | 10µM* | -11%
O=C1CCC(C(=O)N2CCCC(C(=O)c3ccc4c5c(cccc35)CC4)C2)=NN1 (centres undefined) | 20% | 4% | -7% | u | 74%
Cc1[nH]c(C)c(Cl)c(=O)c1Cl | 6µM* | x | x | 3.4µM* | x
CC1CCCCC12NC(=O)N(CC(=O)NCc1ccco1)C2=O (centres undefined) | -12% | x | -5% | -10% | -11%
COc1ccc(CCn2c(=N)c(C(=O)NC3CCCC3)cc3c(=O)n4ccccc4nc32)cc1OC | 4.1µM* | -7% | 6% | 3.3µM* | -9%
CC(=O)c1cccc(Nc2cc(C)nc3c(C)cc(C)cc23)c1 | 9.3µM* | -2% | -1% | u | -1%
S=C(Nc1ccc(Cl)cc1)NC1CC2CCCC(C1)N2C1CC1 (centres undefined) | 10µM* | 10% | -2% | 10µM* | u
COc1ccc(C(=O)Nc2ccccc2C(=O)Nc2ccncc2)cc1 | 10µM* | -5% | -6% | -7% | 2%
Cn1c(=O)[nH]c(=O)c2c1nc(N1CCCCC1)n2CC(O)COc1ccc([N+](=O)[O-])cc1 (centres undefined) | -12% | 1% | 0% | 9.3µM* | 8%
COc1ccccc1C(=O)N/C(=C\c1ccccc1)C(=O)NC(C)C(=O)O (centres undefined) | 21% | u | 6% | 9.3µM* | 28%
COc1ccc(CN(C)C(=O)c2cc(-c3ccccc3)nc3ccc(C)cc23)c(OC)c1OC | 8.3µM* | -8% | -14% | u | -20%
COc1ccc(-c2nn(-c3ccccc3)cc2CNCc2cccnc2)c(F)c1 | u | 0% | -16% | 0% | -8%
CN(C)CCCN1C(=O)C(=O)/C(=C(/O)c2ccccc2)C1c1ccccn1 (centres undefined) | 2% | -8% | x | -18% | -20%
C[C@@H](C(=O)N=c1sc2ccccc2n1C)N1C(=O)C2CC=CCC2C1=O (some centres undefined) | x | x | 2% | x | x
CC(=O)C1=C(O)C(=O)N(CCCN2CCOCC2)C1c1ccccc1[N+](=O)[O-] (centres undefined) | -13% | 0% | 30% | -2% | 45µM*
SMILES | Pf growth 48h | NS1 function inh | AMA1 RON2 block | Pf growth 96h | Sm TGR inh
CCCCCC(=O)Nc1cccc(C2=NOC3(C2)C[C@@H](C(N)=O)N(C(=O)Cc2ccc([N+](=O)[O-])cc2)C3)c1 (some centres undefined) | u | 1% | -1% | u | -3%
CN(C)CCCNC(=O)c1ccc(-c2cc(O)c3ncccc3c2)cc1 | 10µM* | x | x | 6.6µM* | -4%
CN(CCC1CCOCC1)C(=O)C1CCC(=O)N(CCc2ccc(Cl)cc2)C1 (centres undefined) | 4% | -8% | -2% | 44% | -1%
Cc1ccc(C(=O)CC(=O)c2cc(Cl)ccc2O)cc1 | u | -135% | 54% | x | -1%
O=C(O)[C@@H]1[C@@H](C(=O)Nc2ccccc2)[C@@H]2C=C[C@@H]1O2 | x | -1% | x | x | x
Cc1cccc(N2CCN(C(=O)C3CCCN(S(=O)(=O)c4cccc5cccnc45)C3)CC2)c1C (centres undefined) | x | -55% | x | x | x

Screens from PubChem BioAssay.
